Holding throughout (assay): NCI-60 one-dose screen, 48 h (100 = growth as untreated, 0 = no growth, -100 = all killed)
One experiment deals with NCI-H23 lung. To be noted: 10 µM unless noted.
The test system of the next experiment is NCI-H226 lung. To be noted: 10 µM unless noted.
The subject of the next experiment is NCI-H322M lung. Particulars: 10 µM unless noted.
The subject of another experiment is HOP-62 NSCLC. To be noted: 10 µM unless noted.
A further experiment concerns NCI-H460 lung. Particulars: 10 µM unless noted.
The next experiment relates to HOP-92 NSCLC. To be noted: 10 µM unless noted.
Another experiment concerns NCI-H522 lung. Particulars: 10 µM unless noted.
A further experiment deals with A549/ATCC NSCLC. Particulars: 10 µM unless noted.
The next experiment has as its system 786-0 renal. Particulars: 10 µM unless noted.
A further experiment concerns DU-145 prostate. To be noted: 10 µM unless noted.
The test system of the next experiment is K-562 leukemia. Particulars: 10 µM unless noted.
The next experiment has as its system MALME-3M melanoma. To be noted: 10 µM unless noted.
Another experiment relates to MDA-MB-231 breast. To be noted: 10 µM unless noted.
The subject of a further experiment is RXF 393 renal. To be noted: 10 µM unless noted.
For the next experiment, the system named is SF-268 CNS. Particulars: 10 µM unless noted.
Another experiment has as its system SF-295 CNS. Particulars: 10 µM unless noted.
Another experiment deals with SF-539 CNS. To be noted: 10 µM unless noted.
For a further experiment, the system named is UACC-257 melanoma. To be noted: 10 µM.
The subject of another experiment is COLO 205 colon. To be noted: 10 µM unless noted.
The test system of a further experiment is M14 melanoma. Particulars: 10 µM unless noted.

Structures are written as SMILES. This is part of a sample that, as a whole, favours compounds with a hit. Of some 83,000 tested, about 20% had one in any assay.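 Assay: single dose, 48 h. Readout: percent growth (0 = no net growth; negative = cell death). Active: <10.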 A number with no mark means an inactive call. Activity calls are given as the source filed them.

With `Cc1[nH]nc2ccc(-c3nc4cnc(N5CCN(C)CC5)cn4c3Nc3ccc(F)cc3Br)cc12`, the growth in the experiment with NCI-H23 lung was 80.4%; in the experiment with NCI-H226 lung it was 87.9%; in the experiment on NCI-H322M lung, 63.3%; with HOP-62 NSCLC it was 67.1%; with NCI-H460 lung, 69.6%; in the experiment with HOP-92 NSCLC, 61.5%. Besides, the growth with NCI-H522 lung is 67.6%; in the experiment on A549/ATCC NSCLC, 58.7%; in the experiment with 786-0 renal, 4.67% (active); in the experiment with DU-145 prostate it was 51.8%; in the experiment with K-562 leukemia it was 5.31% (active); with MALME-3M melanoma, 76.8%. Also, the growth in the experiment with MDA-MB-231 breast is 8.94% (active); in the experiment with RXF 393 renal, 63.3%; with SF-268 CNS, 75.8%; in the experiment on SF-295 CNS, 66.3%; in the experiment on SF-539 CNS it was -54.9% (active); in the experiment with UACC-257 melanoma, 78.8%.

`O=C(NCCCNc1cc(-c2cn(-c3ccccc3)nc2-c2cccc(O)c2)ccn1)Nc1cc(C(F)(F)F)cc(C(F)(F)F)c1`: the growth was 83.2% with NCI-H23 lung; 79.6% in the experiment with NCI-H226 lung; 90.3% in the experiment with NCI-H322M lung; 78.2% in the experiment on HOP-62 NSCLC; 61.3% with NCI-H460 lung; 52% in the experiment on HOP-92 NSCLC. Besides, the growth was 89.5% in the experiment with NCI-H522 lung; 63.2% in the experiment on 786-0 renal; 80.4% in the experiment on COLO 205 colon; 95.8% in the experiment on DU-145 prostate; 50.7% with K-562 leukemia; 67% with MALME-3M melanoma. Further, the growth in the experiment on MDA-MB-231 breast was 66.8%; in the experiment on RXF 393 renal it was 8.69% (active); with SF-268 CNS, 60.6%; in the experiment with SF-295 CNS, 45.3%; in the experiment on SF-539 CNS, 74.9%; in the experiment with UACC-257 melanoma, 82.3%.

On to `CCNCCCn1c2c(c3cc(OC)c(OC)cc3c1=O)C(=O)c1cc(OC)cnc1-2`, for which the growth was 21.1% in the experiment on NCI-H23 lung; 17.7% in the experiment on NCI-H226 lung; 33.2% in the experiment with NCI-H322M lung; -12.2% (active) with HOP-62 NSCLC; 0.566% (active) in the experiment on NCI-H460 lung; 31.1% in the experiment with HOP-92 NSCLC. For the same compound, the growth was 13.4% with NCI-H522 lung; 34.4% in the experiment with A549/ATCC NSCLC; -3.55% (active) in the experiment with 786-0 renal; 13.4% with COLO 205 colon; 19.6% in the experiment with DU-145 prostate; 62.9% with MALME-3M melanoma. For the same compound, the growth was 16.3% in the experiment with MDA-MB-231 breast; 13.6% in the experiment with RXF 393 renal; 39.5% in the experiment with SF-268 CNS; 14.8% with SF-295 CNS; -7.15% (active) with SF-539 CNS; 13.9% in the experiment on M14 melanoma.

With `COc1ccc2c(c1)c(-c1nn3c(=O)cc(-c4ccccc4)nc3s1)cn2C`, the growth is 63% in the experiment on NCI-H23 lung; 21.1% in the experiment on NCI-H226 lung; 65.2% in the experiment with NCI-H322M lung; 43.2% in the experiment on HOP-62 NSCLC; 21.7% in the experiment with NCI-H460 lung; 18.7% with HOP-92 NSCLC. Also, the growth is -34% (active) with NCI-H522 lung; 56.7% in the experiment on A549/ATCC NSCLC; 37.8% in the experiment on 786-0 renal; 63.8% in the experiment on DU-145 prostate; 35.5% in the experiment with MALME-3M melanoma; 55.3% in the experiment with MDA-MB-231 breast. The growth was 35.4% with RXF 393 renal; 64.9% with SF-268 CNS; 28.8% with SF-295 CNS; 16% in the experiment with SF-539 CNS; 35.4% with M14 melanoma.

For the compound `COc1ccc2c(c1)c(-c1nnc(N)nc1-c1cn(C)c3ccccc13)cn2C`, the growth with NCI-H23 lung is 92.4%; in the experiment with NCI-H226 lung, 86.5%; in the experiment on NCI-H322M lung, 90.4%; with HOP-62 NSCLC, 89.1%; in the experiment with NCI-H460 lung, 99.5%; with HOP-92 NSCLC, 97.9%. Also, the growth in the experiment with NCI-H522 lung is 85%; in the experiment with 786-0 renal it was 90.7%; with COLO 205 colon it was 104%; with DU-145 prostate it was 104%; with K-562 leukemia, 83.5%; in the experiment on MALME-3M melanoma, 85.6%. The growth with MDA-MB-231 breast was 91.1%; in the experiment on RXF 393 renal it was 93.2%; in the experiment with SF-268 CNS, 101%; with SF-295 CNS, 99.5%; in the experiment with SF-539 CNS it was 91.8%; with UACC-257 melanoma, 93.8%. The growth with M14 melanoma is 85.7%.

Turning to `Oc1ccccc1-c1nnc(SCc2ccc(O)c3ncccc23)o1`, the growth in the experiment with NCI-H23 lung was 23.5%; in the experiment on NCI-H226 lung, 67.5%; in the experiment on NCI-H322M lung, 64.2%; in the experiment on HOP-62 NSCLC, 31.1%; with NCI-H460 lung, 5.53% (active); in the experiment on HOP-92 NSCLC, -8.17% (active). The growth is 20.7% with NCI-H522 lung; 32.2% in the experiment on 786-0 renal; 113% in the experiment with COLO 205 colon; 29.6% with DU-145 prostate; 19.8% with K-562 leukemia; 30.3% in the experiment on MALME-3M melanoma. Besides, the growth was 60.6% with MDA-MB-231 breast; 29.4% in the experiment on RXF 393 renal; 34.1% in the experiment on SF-268 CNS; 15.3% in the experiment on SF-295 CNS; 37% in the experiment on SF-539 CNS; 25.2% with UACC-257 melanoma. In the experiment with M14 melanoma, the growth was 27.4%.

For the compound `Cc1cc(C(=O)Nc2ccc(SC#N)cc2)c(C)o1`, the growth is 89.5% in the experiment on NCI-H23 lung; 77.7% in the experiment on NCI-H226 lung; 96.2% in the experiment with NCI-H322M lung; 63.9% with HOP-62 NSCLC; 82.4% in the experiment on NCI-H460 lung; 110% in the experiment on HOP-92 NSCLC. For the same compound, the growth with NCI-H522 lung is 49.8%; with 786-0 renal, 88.2%; in the experiment on COLO 205 colon, 106%; in the experiment with DU-145 prostate it was 104%; in the experiment with K-562 leukemia, 93.3%; in the experiment on MALME-3M melanoma, 107%. The growth in the experiment on MDA-MB-231 breast is 92.4%; in the experiment on RXF 393 renal, 66.5%; in the experiment with SF-268 CNS, 66.6%; with SF-295 CNS, 92.4%; with SF-539 CNS, 98.8%; with UACC-257 melanoma, 111%. In the experiment on M14 melanoma, the growth is 101%.

`CCN1C(=O)N(CC)C2SC(N/N=C/C=C/c3ccccc3OC)=NC21` (configuration not stated): the growth in the experiment with NCI-H23 lung was 30.4%; in the experiment on NCI-H226 lung, 54.9%; with NCI-H322M lung it was 44.8%; with HOP-62 NSCLC, 47.3%; with NCI-H460 lung it was 2.9% (active); with HOP-92 NSCLC, 39.1%. Besides, the growth with NCI-H522 lung is 1.31% (active); with 786-0 renal, 23.8%; in the experiment on COLO 205 colon it was 7.22% (active); with DU-145 prostate it was 12.9%; in the experiment on K-562 leukemia, 18.3%; with MALME-3M melanoma it was 50.4%. Moreover, the growth is 26.5% in the experiment on MDA-MB-231 breast; 20.5% with RXF 393 renal; 50.9% in the experiment on SF-268 CNS; 5.32% (active) in the experiment with SF-295 CNS; -10.6% (active) in the experiment on SF-539 CNS; 73.5% in the experiment on UACC-257 melanoma. In the experiment with M14 melanoma, the growth is 0.965% (active).

The values are drawn from PubChem BioAssay (NCI).
